According to PubChem BioAssay (NCI):
“And” between values parts separate entries of the source, which are not always exact repeats. Identical values can stand only once. The panel holds about 83,000 compounds, 20% with a hit somewhere; the sample as a whole holds those more often.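 How to read the values: 0–100, growth inhibition (40 = 60% inhibited); 0, no net growth; -100 to 0, cell death (-40 = 40% of starting cells died; -100 = all dead).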 The source made the active and inactive calls. Rule for the calls: active = growth percent below 10; inactive = the rest.

System: MDA-MB-468 breast
Experiment: NCI-60 one-dose screen, 48 h (100 = growth as untreated, 0 = no growth, -100 = all killed)
Details: 10 µM unless noted

| SMILES | growth |
| --- | --- |
| Sc1cccc2cccnc12 | 30% (inactive) |
| CCN(CCO)CCNc1ccc(C)c2sc3cc(Cl)ccc3c(=O)c12 | -47.7% (active) |
| O=[N+]([O-])c1ccc(NCSc2ccc(Cl)cc2)cc1 | 98.6% (inactive) |
| COc1ccc(C(O)c2cc3c(N)c(C(=O)Nc4cccc(Br)c4C)sc3nc2C)cc1 (stereo unspecified) | 7.52% (active) |
| C=CC(=O)N[C@@H](/C=C/C(=O)OCC)Cc1ccc(-c2cc(Cl)cc(Cl)c2)cc1 | 1.83% (active) |
| Nc1ncc(-c2ccc3ncnc(N4CCc5cc(F)c(Cl)cc54)c3c2)cn1 | 15.8% (inactive) and -64% (active) |
| Cc1c(C(=O)/C=C/c2csc3ccccc23)[n+](=O)c2ccccc2n1[O-] | -16.5% (active) |
| CC(C)SC1=NC(=C(C(=N1)NC2=ClC=CC=C2)C#N)C3=CC=CC=C3 | 43% (inactive) |
| CCC(CC)n1c(C)cc(=O)n1C(CC)CC | 91.2% (inactive) |
| Nc1nc(Nc2ccccc2)c2ncn(Cc3cc4c(cc3Br)OCO4)c2n1 | 14.7% (inactive) |
| Cc1cc(C)c(-c2c(N)cc(Br)cc2Br)c(N)c1 | -17.1% (active) |
| CCOc1ccccc1-n1c(CN2CCN(C(=O)COc3ccc(CNCCCCCCN4C5CCCC4CC(OC(=O)Nc4cc(C)ccc4OC)C5)cc3)CC2)nc2ccccc2c1=O (stereo unspecified) | -79.1% (active) |
| Cc1c(CN(C)C)cc(C(C)C)cc1C(C)C | 100% (inactive) |
| CCOC(=O)c1cc2cccc(OC)c2oc1=O | 108% (inactive) |
| O=C(Nc1ccccc1)c1ccco1 | 103% (inactive) |
| COc1ccc(C2C=C(c3ccc(Cl)cc3)N=C3SC=CN32)cc1 (stereo unspecified) | 120% (inactive) |
